# According to the supplement of paper PMC10849652:
# The full data set covers some 8,800 targets. This sample favours those with a hit. About 0.5% of all pairs of compound and target were hits. A number with no mark means an inactive call.
# Assays:
# Experiment in all cases: log2 fold change, soluble protein after heating vs DMSO (PISA); higher = thermal stabilisation; K562 lysate, 10 uM; active = over 0.2 and 3.5 SD of the protein, either way, in both replicates (recomputed)
# [1] = compound: CN1CC[C@H](c2c(O)cc(O)c3c(=O)cc(-c4ccccc4Cl)oc23)[C@H](O)C1 [alvocidib]
# How it was run: (§1)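 Soluble protein was defined as the supernatant remaining after 21,000xg for 90 min, following pooling of heated aliquots and adjustment to 0.5% NP-40 at 4°C. Before that, crude K562 extract at 1 mg/mL protein in PBS pH 7.4 with 1 mM MgCl2 was treated with 10 μM compound for 30 min and heated for 3 min across 48°C-58°C. Quantification used TMTpro 16plex LC-MS/MS with channel sums equalised, and values are log-two fold changes in thermal stability relative to solvent controls from duplicates.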
# [2] = compound: CN1CCc2c(c3ccccc3n2Cc2ccc(C(=O)NO)cc2)C1 [Tubastatin A]
# How it was run: as §1
# [3] = compound: CNC(=O)C1=CC=CC=C1NC2=NC(=NC=C2Cl)NC3=C(C=C(C=C3)N4CCOCC4)OC
# How it was run: as §1
# [4] = compound: CNC(=O)c1ccc(Nc2ncc(C(F)(F)F)c(NCc3nccnc3N(C)S(C)(=O)=O)n2)cc1 [defactinib]
# How it was run: as §1
# [5] = compound: CNc1nc(-c2ccc3c(N)n[nH]c3c2)cc(N2C[C@@H](C(=O)NC3CCCCC3)CC[C@H]2C)n1
# How it was run: as §1
# [6] = compound: COC(=O)N[C@@H](C)CNc1nccc(-c2cn(C(C)C)nc2-c2cc(Cl)cc(NS(C)(=O)=O)c2F)n1 [encorafenib]
# How it was run: as §1
# [7] = compound: COC(=O)[C@H](CCSC)NC(=O)C1=C(C=C(C=C1)NC[C@H](CS)N)C2=CC=CC=C2
# How it was run: as §1
# [8] = compound: COc1cc(Nc2ncc3c(n2)-c2ccc(Cl)cc2C(c2c(F)cccc2OC)=NC3)ccc1C(=O)O [alisertib]
# How it was run: as §1
# [9] = compound: COc1cc2nc(-c3cc(F)ccc3O)nc(N[C@@H]3CNC[C@H]3C(C)(C)O)c2cc1OC
# How it was run: as §1
# [10] = compound: COc1cc2ncnc(Nc3ccc(F)c(Cl)c3)c2cc1OCCCN1CCOCC1 [gefitinib]
# How it was run: as §1
# UniProt Q9NXU5, sequence (Q9NXU5 whole entry, looked up): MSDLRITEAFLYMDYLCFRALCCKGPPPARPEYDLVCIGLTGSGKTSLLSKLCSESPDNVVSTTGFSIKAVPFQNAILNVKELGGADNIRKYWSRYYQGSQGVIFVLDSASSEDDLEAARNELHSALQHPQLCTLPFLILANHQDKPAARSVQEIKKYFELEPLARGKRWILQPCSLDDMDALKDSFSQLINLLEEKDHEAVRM
# UniProt Q9H1I8, sequence (Q9H1I8 whole entry, looked up): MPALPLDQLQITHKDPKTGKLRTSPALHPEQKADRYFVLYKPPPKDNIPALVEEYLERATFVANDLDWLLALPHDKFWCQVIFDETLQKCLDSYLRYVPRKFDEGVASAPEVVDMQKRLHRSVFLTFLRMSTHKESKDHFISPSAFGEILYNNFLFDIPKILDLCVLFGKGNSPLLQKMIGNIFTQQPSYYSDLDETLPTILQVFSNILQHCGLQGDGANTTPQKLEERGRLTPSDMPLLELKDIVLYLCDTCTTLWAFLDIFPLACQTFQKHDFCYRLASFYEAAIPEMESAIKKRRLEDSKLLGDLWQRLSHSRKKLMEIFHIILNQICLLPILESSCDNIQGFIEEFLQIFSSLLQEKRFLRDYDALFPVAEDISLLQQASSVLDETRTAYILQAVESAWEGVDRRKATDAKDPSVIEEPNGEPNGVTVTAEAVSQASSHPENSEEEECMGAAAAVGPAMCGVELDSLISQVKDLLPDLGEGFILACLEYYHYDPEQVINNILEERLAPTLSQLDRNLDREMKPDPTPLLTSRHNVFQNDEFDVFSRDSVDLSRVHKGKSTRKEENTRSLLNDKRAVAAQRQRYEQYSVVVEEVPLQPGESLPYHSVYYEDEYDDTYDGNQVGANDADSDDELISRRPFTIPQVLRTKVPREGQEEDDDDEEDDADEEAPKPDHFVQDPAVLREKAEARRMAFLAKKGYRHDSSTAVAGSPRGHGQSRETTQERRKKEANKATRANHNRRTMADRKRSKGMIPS
# UniProt P54886, sequence (P54886 whole entry, looked up): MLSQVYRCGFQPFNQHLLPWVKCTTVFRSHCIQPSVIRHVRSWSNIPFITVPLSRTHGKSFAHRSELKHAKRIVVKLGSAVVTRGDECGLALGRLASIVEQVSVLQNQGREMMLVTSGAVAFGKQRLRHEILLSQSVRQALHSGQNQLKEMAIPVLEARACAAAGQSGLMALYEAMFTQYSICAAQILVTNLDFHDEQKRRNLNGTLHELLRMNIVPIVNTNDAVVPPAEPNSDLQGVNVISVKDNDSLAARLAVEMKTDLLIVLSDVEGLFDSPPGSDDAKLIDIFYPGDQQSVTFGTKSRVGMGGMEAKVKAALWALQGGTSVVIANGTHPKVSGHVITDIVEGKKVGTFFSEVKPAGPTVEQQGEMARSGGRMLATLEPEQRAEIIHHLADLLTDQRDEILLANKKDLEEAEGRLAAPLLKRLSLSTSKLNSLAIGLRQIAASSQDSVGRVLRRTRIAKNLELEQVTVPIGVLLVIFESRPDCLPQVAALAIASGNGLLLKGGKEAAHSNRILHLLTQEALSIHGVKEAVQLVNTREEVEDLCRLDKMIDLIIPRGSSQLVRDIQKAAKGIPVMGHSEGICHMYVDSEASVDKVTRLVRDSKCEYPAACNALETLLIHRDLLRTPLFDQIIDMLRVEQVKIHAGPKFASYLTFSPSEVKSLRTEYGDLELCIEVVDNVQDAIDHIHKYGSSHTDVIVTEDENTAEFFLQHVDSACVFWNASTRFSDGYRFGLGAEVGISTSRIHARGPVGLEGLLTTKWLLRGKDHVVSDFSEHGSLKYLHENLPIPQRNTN
# UniProt Q8N8A2, sequence (Q8N8A2 whole entry, looked up): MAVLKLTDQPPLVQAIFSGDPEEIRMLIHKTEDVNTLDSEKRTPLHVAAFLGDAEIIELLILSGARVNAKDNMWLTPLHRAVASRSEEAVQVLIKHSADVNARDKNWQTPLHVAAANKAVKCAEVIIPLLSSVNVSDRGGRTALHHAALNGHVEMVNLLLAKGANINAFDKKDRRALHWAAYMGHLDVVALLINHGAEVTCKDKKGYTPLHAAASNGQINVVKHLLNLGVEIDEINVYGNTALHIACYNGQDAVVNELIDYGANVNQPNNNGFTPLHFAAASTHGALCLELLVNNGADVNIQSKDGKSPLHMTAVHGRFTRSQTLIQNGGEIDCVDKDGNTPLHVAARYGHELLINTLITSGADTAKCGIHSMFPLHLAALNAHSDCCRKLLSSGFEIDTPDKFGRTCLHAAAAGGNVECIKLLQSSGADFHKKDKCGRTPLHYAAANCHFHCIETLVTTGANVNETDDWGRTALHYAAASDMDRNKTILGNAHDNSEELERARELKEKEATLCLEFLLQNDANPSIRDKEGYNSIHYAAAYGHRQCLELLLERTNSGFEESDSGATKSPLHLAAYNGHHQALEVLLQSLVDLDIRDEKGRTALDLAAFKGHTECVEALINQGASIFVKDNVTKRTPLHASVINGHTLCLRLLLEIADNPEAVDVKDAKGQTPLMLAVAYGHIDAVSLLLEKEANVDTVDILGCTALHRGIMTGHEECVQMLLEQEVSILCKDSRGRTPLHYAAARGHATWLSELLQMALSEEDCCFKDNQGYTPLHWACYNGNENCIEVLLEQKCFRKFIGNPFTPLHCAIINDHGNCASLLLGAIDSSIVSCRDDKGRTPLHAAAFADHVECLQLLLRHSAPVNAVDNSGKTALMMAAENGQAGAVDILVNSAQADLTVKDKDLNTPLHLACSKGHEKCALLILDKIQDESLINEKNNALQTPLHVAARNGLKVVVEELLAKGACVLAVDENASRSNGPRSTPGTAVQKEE
# UniProt P05091, sequence (P05091 whole entry, looked up): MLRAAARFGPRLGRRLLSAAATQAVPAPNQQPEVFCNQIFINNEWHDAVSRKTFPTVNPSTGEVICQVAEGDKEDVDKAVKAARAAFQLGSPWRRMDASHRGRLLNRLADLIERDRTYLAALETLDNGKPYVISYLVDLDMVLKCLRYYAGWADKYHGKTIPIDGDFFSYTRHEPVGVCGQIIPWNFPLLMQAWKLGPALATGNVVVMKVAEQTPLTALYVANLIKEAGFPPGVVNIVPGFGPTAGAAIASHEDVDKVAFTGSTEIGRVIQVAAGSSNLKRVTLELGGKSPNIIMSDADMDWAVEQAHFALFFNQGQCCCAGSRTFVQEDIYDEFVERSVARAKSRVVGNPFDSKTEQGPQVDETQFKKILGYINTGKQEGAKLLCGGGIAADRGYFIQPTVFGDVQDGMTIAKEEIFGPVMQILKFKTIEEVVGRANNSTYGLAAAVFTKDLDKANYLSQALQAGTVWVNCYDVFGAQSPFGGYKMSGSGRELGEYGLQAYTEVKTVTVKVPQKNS
# UniProt Q9P1F3, sequence (Q9P1F3 whole entry, looked up): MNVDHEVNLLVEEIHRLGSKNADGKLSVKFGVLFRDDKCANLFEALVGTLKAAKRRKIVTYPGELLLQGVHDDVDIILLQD
# UniProt Q8N6T3, sequence (Q8N6T3 whole entry, looked up): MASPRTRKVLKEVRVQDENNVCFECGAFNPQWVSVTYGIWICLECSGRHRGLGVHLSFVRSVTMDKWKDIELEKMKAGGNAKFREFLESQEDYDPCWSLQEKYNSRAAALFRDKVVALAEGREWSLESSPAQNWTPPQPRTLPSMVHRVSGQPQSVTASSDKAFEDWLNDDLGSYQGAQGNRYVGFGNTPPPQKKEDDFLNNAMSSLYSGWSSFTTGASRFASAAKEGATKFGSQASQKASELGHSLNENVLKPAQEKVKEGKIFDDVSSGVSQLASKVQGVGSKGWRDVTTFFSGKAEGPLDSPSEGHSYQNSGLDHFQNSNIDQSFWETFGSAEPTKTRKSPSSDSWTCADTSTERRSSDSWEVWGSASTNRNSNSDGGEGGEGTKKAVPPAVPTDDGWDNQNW
# UniProt Q9NWX5, sequence (Q9NWX5 whole entry, looked up): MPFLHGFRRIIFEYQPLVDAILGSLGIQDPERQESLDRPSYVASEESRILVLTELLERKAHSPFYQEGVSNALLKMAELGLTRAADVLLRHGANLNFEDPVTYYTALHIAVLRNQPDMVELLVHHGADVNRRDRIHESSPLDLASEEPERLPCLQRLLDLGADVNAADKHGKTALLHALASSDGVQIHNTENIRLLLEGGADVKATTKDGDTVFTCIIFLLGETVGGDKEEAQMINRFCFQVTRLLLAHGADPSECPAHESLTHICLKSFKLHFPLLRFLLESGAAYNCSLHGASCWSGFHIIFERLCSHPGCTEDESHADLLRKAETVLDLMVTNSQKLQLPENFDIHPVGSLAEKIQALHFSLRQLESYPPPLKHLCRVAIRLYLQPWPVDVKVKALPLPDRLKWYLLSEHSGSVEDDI
# UniProt Q9BR61, sequence (Q9BR61 whole entry, looked up): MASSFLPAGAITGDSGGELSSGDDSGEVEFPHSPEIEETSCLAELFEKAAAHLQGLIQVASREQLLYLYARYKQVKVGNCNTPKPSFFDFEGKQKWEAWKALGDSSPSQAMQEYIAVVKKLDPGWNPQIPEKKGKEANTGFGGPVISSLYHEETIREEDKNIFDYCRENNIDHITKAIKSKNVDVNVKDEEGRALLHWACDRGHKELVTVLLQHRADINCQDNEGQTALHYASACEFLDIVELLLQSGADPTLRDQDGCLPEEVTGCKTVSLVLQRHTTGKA
# UniProt Q8IZP0, sequence (Q8IZP0 whole entry, looked up): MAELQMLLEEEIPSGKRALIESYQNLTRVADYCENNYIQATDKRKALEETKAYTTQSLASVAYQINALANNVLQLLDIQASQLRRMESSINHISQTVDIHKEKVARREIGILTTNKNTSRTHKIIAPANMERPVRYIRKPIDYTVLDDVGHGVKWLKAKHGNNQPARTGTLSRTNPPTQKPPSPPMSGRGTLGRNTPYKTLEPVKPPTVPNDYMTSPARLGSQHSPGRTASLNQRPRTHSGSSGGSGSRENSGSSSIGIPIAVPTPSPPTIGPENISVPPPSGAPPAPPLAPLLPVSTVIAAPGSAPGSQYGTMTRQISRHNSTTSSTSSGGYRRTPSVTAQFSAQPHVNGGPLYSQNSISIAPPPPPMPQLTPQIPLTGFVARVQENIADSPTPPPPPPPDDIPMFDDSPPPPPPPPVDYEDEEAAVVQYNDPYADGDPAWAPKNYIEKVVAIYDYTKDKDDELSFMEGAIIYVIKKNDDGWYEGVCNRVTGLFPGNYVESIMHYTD
Target,log2 fold change [1],log2 fold change [2],log2 fold change [3],log2 fold change [4],log2 fold change [5],log2 fold change [6],log2 fold change [7],log2 fold change [8],log2 fold change [9],log2 fold change [10]
APOBEC3C (UniProt Q9NRW3),-0.019,-0.121,0.018,0.013,-0.007,0.047,-0.067,0.009,0.003,-0.005
ACYP1 (UniProt P07311),0.084,0.008,-0.002,0.014,-0.018,-0.018,-0.016,0.012,-0.008,0.026
AKR1B1 (UniProt P15121),0.033,0.023,-0.003,-0.01,-0.072,0.019,0.009,0.015,-0.008,-0.016
ACAA1 (UniProt P09110),-0.027,0.043,0.008,0.008,0.093,-0.021,0.012,-0.035,0.01,0.015
ACBD6 (UniProt Q9BR61),-0.009,-0.15,0.056,-0.005,0.016,-0.003,0.051,-0.006,0.016,-0.022
ADAMTS5 (UniProt Q9UNA0),-0.33,0.149,0.105,-0.052,0.278,-0.134,-0.012,0.073,0.109,-0.093
AGPAT1 (UniProt Q99943),-0.002,-0.015,0.052,-0.007,-0.033,0.075,-0.016,-0.015,-0.232,0.028
ACAT1 (UniProt P24752),0.018,-0.136,0.001,-0.027,0.05,-0.033,0.04,0,-0.006,-0.06
ARL1 (UniProt P40616),-0.017,-0.025,0.079,0.001,0.088,0.111,-0.293 (active),0.081,0.053,0.057
ARL15 (UniProt Q9NXU5),0.177,-0.002,-0.013,-0.013,-0.021,0.037,-0.211,0.005,0,-0.057
ANXA2 isoform 2 (UniProt P07355),0.012,0.013,-0.012,-0.011,-0.026,-0.03,-0.007,0.002,0.003,-0.009
ALDH2 (UniProt P05091),0.059,-0.006,0.437 (active),-0.03,-0.051,0.006,-0.03,0.037,-0.016,0.014
ANXA5 (UniProt P08758),0.04,0,-0.023,-0.002,-0.067,-0.016,0.049,0.052,-0.009,0.049
APEX1 (UniProt P27695),0.13,-0.07,0.006,0.023,0.038,-0.024,0.076,0,-0.019,-0.064
ACIN1 (UniProt E7EQT4),-0.093,0.095,0.003,-0.038,0.06,0.022,-0.033,-0.039,-0.011,0.051
AARS2 (UniProt Q5JTZ9),0.064,-0.093,-0.011,-0.05,-0.017,0.006,0.106,0.02,-0.119,-0.02
ARFGAP1 (UniProt Q8N6T3),-0.001,-0.008,0.105,0.115,0.025,0.355,-0.054,0.245,0.097,0.209
AKR1C3 (UniProt P42330),0.026,0.073,-0.052,0.017,-0.211,-0.026,0.022,0.056,0.028,-0.003
ALG13 (UniProt Q9NP73),-0.039,-0.065,0.122,0.028,0.053,0.059,-0.082,-0.059,0,-0.224
AKT2 (UniProt P31751),0.001,-0.061,0.036,-0.013,-0.064,0.028,0.037,0.003,-0.005,-0.013

Target,log2 fold change [1],log2 fold change [2],log2 fold change [3],log2 fold change [4],log2 fold change [5],log2 fold change [6],log2 fold change [7],log2 fold change [8],log2 fold change [9],log2 fold change [10]
ABHD16A (UniProt O95870),0.036,0.066,-0.077,0.009,0.054,-0.074,0.245 (active),-0.029,-0.004,-0.021
ASCC2 (UniProt Q9H1I8),-0.009,-0.105,0.002,0,-0.003,0.007,0.037,-0.014,0.016,-0.057
ABHD11 (UniProt Q8NFV4),0,0.032,-0.066,0.034,0.087,-0.028,0.173,-0.027,0.022,0.004
ABHD17A isoform 2 (UniProt Q96GS6),-0.025,0.023,-0.025,-0.009,0.01,-0.009,-0.222,-0.12,0.04,0.044
ASB6 (UniProt Q9NWX5),0.097,0.014,-0.006,0.019,0.099,-0.1,0.174,-0.001,0.073,-0.046
ALDH6A1 (UniProt Q02252),-0.044,0.43 (active),0.106,0.018,0.091,-0.015,0.103,0.086,0.061,0.098
ABHD13 (UniProt Q7L211),-0.225,,,0.022,-0.051,0,0.006,0.023,-0.019,0.06
AP5B1 (UniProt Q2VPB7),-0.091,-0.149,0.099,,-0.092,-0.017,-0.011,-0.008,-0.059,0.05
ALDH18A1 isoform 2 (UniProt P54886),,-0.06,,0.016,-0.139,,,,,
AIMP2 isoform 2 (UniProt Q13155),,-0.038,,,,,,,0.115,
ABRACL (UniProt Q9P1F3),-0.016,,0.121,,0.166,,,0.091,-0.081,-0.207
ABI1 isoform 6 (UniProt Q8IZP0),,,,,,-0.212,0.114,,0.023,
ANKRD44 isoform 2 (UniProt Q8N8A2),-0.688,,0.075,-0.129,,-0.048,0.103,0.2,0.119,0.169
AIF1L (UniProt Q9BQI0),0.083,-0.009,0.073,,0.164,0.06,-0.401 (active),0.095,0.001,0.035
"ADK, A0A5F9ZH76",,,,,,,,0.008,-0.063,0.072
ABL1 isoform 2 (UniProt P00519),,-0.091,0.044,-0.023,-0.011,0.039,0.071,0.019,-0.011,
ADAM17 (UniProt P78536),-0.066,0.063,0.011,0.005,0.04,0.09,0.109,-0.048,,0.031
ACLY isoform 2 (UniProt P53396),-0.147,0.017,,0.007,,0.072,0.009,-0.089,0.071,-0.407
AGPAT2 (UniProt O15120),-0.008,0.01,0.091,-0.104,,0.054,-0.043,0.009,,0.052
